Consider 95 molecules from PubChem BioAssay AID1445 (SRMLSC, 2008).

About 910 (0.41%) of roughly 220,000 compounds were called active. This is one part of a sample in which actives are shown more often than they occur.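 Rule for the calls: active = primary inhibition above the hit cutoff, then over 50% inhibition at one or more dose response concentrations (cut at about 23% in these data, passing the limit was not always enough); inconclusive = conflicting primary data, or primary hits not chosen for dose response; inactive = low primary inhibition, or under 50% at every dose.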 Potency and affinity values are given separately.

In this assay the target is Aminopeptidase N (Plasmodium falciparum (isolate 3D7)) (UniProt O96935). The assay is described as follows: P. falciparum M1AAP inhibitors, biochemical, fluorogenic H-Leu-NHMec substrate, 1536-well (AID 1445).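 Note: plate controls were DMSO full reaction for no effect and no enzyme background for full effect.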 The note with it: recombinant M1AAP, H-Leu-NHMec fluorogenic kinetic assay; at 30 µM, hits give high values unless noted.
Aminopeptidase N (Plasmodium falciparum (isolate 3D7)), sequence (O96935 whole entry, looked up): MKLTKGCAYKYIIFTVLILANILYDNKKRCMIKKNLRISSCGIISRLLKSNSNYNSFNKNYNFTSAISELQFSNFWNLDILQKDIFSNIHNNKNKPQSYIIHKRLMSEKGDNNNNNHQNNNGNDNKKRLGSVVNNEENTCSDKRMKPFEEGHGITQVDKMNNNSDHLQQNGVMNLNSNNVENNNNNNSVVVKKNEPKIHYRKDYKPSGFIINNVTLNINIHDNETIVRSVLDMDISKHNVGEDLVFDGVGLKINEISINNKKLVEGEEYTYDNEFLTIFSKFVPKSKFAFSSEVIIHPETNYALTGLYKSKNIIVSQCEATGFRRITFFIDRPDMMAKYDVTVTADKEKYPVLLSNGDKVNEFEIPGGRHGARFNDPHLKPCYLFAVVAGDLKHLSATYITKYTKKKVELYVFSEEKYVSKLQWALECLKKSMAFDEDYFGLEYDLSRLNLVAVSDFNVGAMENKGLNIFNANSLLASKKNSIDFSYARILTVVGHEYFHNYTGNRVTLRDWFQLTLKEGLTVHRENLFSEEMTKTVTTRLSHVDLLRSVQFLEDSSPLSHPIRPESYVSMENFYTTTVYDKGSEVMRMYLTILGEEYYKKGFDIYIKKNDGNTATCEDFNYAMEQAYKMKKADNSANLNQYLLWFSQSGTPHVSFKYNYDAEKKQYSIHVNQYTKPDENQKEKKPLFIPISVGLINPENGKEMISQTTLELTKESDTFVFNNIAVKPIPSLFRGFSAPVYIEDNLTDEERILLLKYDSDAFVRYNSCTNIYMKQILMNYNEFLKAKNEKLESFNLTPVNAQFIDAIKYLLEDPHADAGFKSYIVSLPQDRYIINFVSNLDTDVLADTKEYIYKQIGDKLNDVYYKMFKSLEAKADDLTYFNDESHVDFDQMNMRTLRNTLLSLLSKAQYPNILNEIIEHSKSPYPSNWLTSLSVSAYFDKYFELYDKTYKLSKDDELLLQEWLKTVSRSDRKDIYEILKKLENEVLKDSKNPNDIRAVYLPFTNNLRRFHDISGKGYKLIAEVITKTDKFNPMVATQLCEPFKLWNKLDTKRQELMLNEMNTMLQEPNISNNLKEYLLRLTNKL
The inhibition is the change of the read-out against control, counted positive when it falls. With `CCOC(=O)NC(=O)/C(C=Nc1ccc(Cl)cc1)=C(\C)O`, the inhibition was 10.5% (inactive).
Take `CCC(=O)Nc1ccc(-c2nc3ccccc3c(=O)o2)cc1`: the inhibition was 2.53% (inactive).
As for `Cc1sc2ncnc(SCc3ccc(C(=O)O)cc3)c2c1C`, the inhibition was 8.46% (inactive).
Regarding `Cc1ccn2c(Nc3ccc4c(c3)OCO4)c(-c3ccccn3)nc2c1`, the inhibition was 12.3% (inactive).
To `CCSc1ncc(Cl)c(C(=O)Nc2ccccc2)n1` belongs 2.17% (inactive); to `COCc1cc(C)n(CC(=O)Nc2ccc(Cl)cc2Cl)c(=O)c1C#N`, 10.9% (inactive).
On to `COc1cc(NC(=O)c2cccs2)c(OC)cc1NC(=O)CCC(=O)Nc1cccc2ncccc12`, for which the inhibition is 16.7% (inactive).
As for `Cc1cccc(C)c1NC(=O)CN1C(=O)S/C(=C\c2cccn2-c2cccc(C(=O)O)c2)C1=O`, the inhibition was 8.9% (inactive).
`CC(C)OCCCNC(=O)c1ccc2c(=O)n(Cc3ccc4c(c3)OCO4)c(=S)[nH]c2c1`: the inhibition is -0.14% (inactive).
Regarding `O=C(O)c1ccc(-c2nc(-c3ccccc3)c(-c3ccccc3)[nH]2)cc1`, the inhibition was 23.1% (inactive).
On to `C=CCOC(=O)C1=C[C@@H](c2coc3ccccc3c2=O)C[C@@H](OCc2ccc(CO)cc2)O1`, for which the inhibition is 6.22% (inactive).
For `CC1=CC(C)(C)NC(=S)N1c1ccccc1C`, the inhibition is 0.18% (inactive).
With `Cc1cc[n+](-c2nc3ccccc3nc2C(=C=[N-])C#N)cc1`, the inhibition was 4.51% (inactive).
As for `O=C(O)CCC(=O)Nc1nc2ccccc2s1`, the inhibition is 1.12% (inactive).
For `Cc1cccc2cc(CN(CCN3CCOCC3)C(=O)NCc3ccccc3)c(=O)[nH]c12`, the inhibition was 11.1% (inactive).
The value for `O=C(CN1CCN(C(=O)c2cccc(F)c2)CC1)NC1CCCCC1` was -4.11% (inactive).
As for `CCS(=O)(=O)Nc1ccc(-c2nc3cccnc3s2)cc1`, the inhibition was 11.6% (inactive).
With `Cc1ccc(NC(=O)CN2C(=O)S/C(=C\c3ccc(-c4cccc(C(=O)O)c4C)o3)C2=O)cc1C`, the inhibition was 8.24% (inactive).
Turning to `O=C(CCCC(=O)N(CC(=O)NC1CCCCC1)Cc1ccc2c(c1)OCO2)Nc1ccccn1`, the inhibition is 1.7% (inactive).
Consider `O=C(N/N=C/c1ccccn1)c1cc(-c2ccccc2)nc2ccccc12`, for which the inhibition was -10.8% (inactive).
Take `Nc1nonc1C(=O)N/N=C/c1ccc(-c2cccc(C(=O)O)c2)o1`: the inhibition is 16.9% (inactive).
Consider `Cc1ccc(-c2cc(C(=O)O)n[nH]2)o1`, for which the inhibition is 5.31% (inactive).
The value for `CC(C)NC(=S)N(C)C1(c2ccccc2Cl)CCCCC1=O` (stereo not given) was 2.06% (inactive); that for `CCOc1ccccc1-n1c(COc2ccccc2)nnc1SCC(N)=O` was 6.25% (inactive); that for `C=CCN1C(=O)N/C(=C/c2ccccc2OCC(=O)Nc2ccc(F)cc2)C1=O` was 6.37% (inactive).
For the molecule `COC(=O)CC(N)c1ccc(Br)cc1` (stereo not given), the inhibition was 3.11% (inactive).
For the molecule `COc1ccccc1NC(=O)C1=C(C)NC(=O)NC1c1ccccc1F` (stereo not given), the inhibition is 5.11% (inactive).
To `CCCCc1cc(=O)oc2c(CN3CCCC3)c(O)c(Cl)cc12` belongs 13.1% (inactive); to `N#C/C(=C\c1ccccc1OCc1ccc(C(=O)O)cc1)c1ccccc1`, -6.55% (inactive).
For `COc1ccc(C2c3ccc(O)cc3Oc3ncn(CCCO)c(=N)c32)cc1` (stereo not given), the inhibition is 8.86% (inactive).
For the molecule `Cc1cccc(Nc2c(-c3ccc(N4CCOCC4)cc3)nc3ncccn23)c1`, the inhibition was 1.09% (inactive).
With `COc1ccc(Cn2nnc3c(=O)[nH]c(C(=O)NCCc4ccc(F)cc4)nc32)cc1OC`, the inhibition was 24.5% (active).
In the case of `COc1ccc(S(=O)(=O)N2CCC(NC(=O)C(Cc3cccc(OC)c3OC)NC(C)=O)CC2)cc1` (stereo not given), the inhibition is 12.2% (inactive).
To `CC(C)CN(Cc1c(O)ccc2c3c(c(=O)oc12)CCC3)CC(C)C` belongs 34.7% (inactive).
For `CC(=O)N1CCN(c2ccc(NC(=O)c3ccc(Br)o3)cc2Cl)CC1`, the inhibition was 4.42% (inactive).
With `COc1cccc(C(=O)NN2C(=O)C3C4C=CC(O4)C3C2=O)c1` (stereo not given), the inhibition was 6.4% (inactive).
The value for `O=C1NC(=S)N/C1=C/c1cccc([N+](=O)[O-])c1` was 1.79% (inactive); that for `C=CCNC(=S)Nc1ccc(C(N)=O)cc1` was 4.91% (inactive).
Regarding `COc1ccc(/C=C/C(=O)c2ccccc2)c(OC)c1`, the inhibition is 10.2% (inactive).
For the molecule `Cc1ccc(CN2CCN(C(=O)C3CCCO3)CC2)cc1` (stereo not given), the inhibition was -1.62% (inactive).
On to `O=C(Nc1cc(S(=O)(=O)Nc2ccc(Cl)cc2)ccc1O)c1ccc(S(=O)(=O)N2CCCCCC2)cc1`, for which the inhibition was 0.01% (inactive).
For the molecule `COC(=O)c1ccc(/C=C2\N=C(SC)SC2=O)cc1`, the inhibition was 6.81% (inactive).
In the case of `Cc1ccc(C)c(Oc2coc3cc(OCC(=O)Nc4ccccc4C(C)C)ccc3c2=O)c1`, the inhibition was 2.02% (inactive).
The value for `CN(CCNC(=O)CCCOc1cc(=O)n(C)c2ccccc12)Cc1ccccc1` was 2.96% (inactive); that for `CC(C)(C)c1ccc(SCCc2ccccn2)cc1` was 0.53% (inactive); that for `CC(=O)Nc1nc(C(=O)O)cs1` was -0.08% (inactive).
The value for `COc1ccc(S(=O)(=O)NCc2cc(-c3ccccc3Cl)no2)cc1` was 1.55% (inactive); that for `O=C1C2CC=C(Cl)CC2C(=O)N1CCN1CCOCC1` (stereo not given) was 2.4% (inactive).
To `Cc1ccccc1C(=O)NC1CCN(CC(=O)Nc2ccc3c(c2)OCO3)CC1` belongs 10.9% (inactive); to `CC(C)CSC1=NSC2=NC(=O)/C(=C\c3coc4ccccc4c3=O)C(=N)N12`, 19.5% (inactive); to `Cc1ccccc1-n1c(SC/C(O)=C(\C#N)c2nc3ccccc3[nH]2)nnc1-c1ccncc1`, 13.8% (inactive).
Regarding `NC(=O)CC(NC(=O)Cc1ccc(Br)cc1)c1ccc(N2CCN(c3ccccc3)CC2)c([N+](=O)[O-])c1` (stereo not given), the inhibition is 7.14% (inactive).
As to `NC(=O)CN1C(=O)C2CCCCN2C(=O)c2ccccc21` (stereo not given), the inhibition was -4.54% (inactive).
Take `COc1ccc(-c2cc(=O)c3c(O)c(OC)c(O)cc3o2)cc1`: the inhibition was 17% (inactive).
Consider `Oc1ccccc1CNc1cnc2ccccc2c1`, for which the inhibition was 9.27% (inactive).
To `O=[N+]([O-])c1cccc(S(=O)(=O)Nc2nc3ccccc3nc2Nc2cccc(S(=O)(=O)N3CCCCC3)c2)c1` belongs 9.64% (inactive); to `Cc1nn2c(N3CCCC3)c3c(nc2c1-c1ccccc1)CCC3`, 7% (inactive).
With `O=C(CN1CCC(NC(=O)c2ccccc2F)CC1)NCc1ccc(F)cc1`, the inhibition was 27.4% (active).
To `CCCCOc1ccc(CC(=O)NCC(=O)O)cc1` belongs 3.76% (inactive); to `O=C(COC(=O)c1cccc2ccccc12)Nc1ncc(C(F)(F)F)cc1Cl`, 1.24% (inactive); to `CCCn1nnc(NC(=S)NC(=O)C(C)(C)C)n1`, 7.37% (inactive).
In the case of `CCN(CC)S(=O)(=O)c1ccc(N/N=C/c2ccccc2OCC(=O)O)c([N+](=O)[O-])c1`, the inhibition is 11.3% (inactive).
For `CNC(=O)c1ccc(-c2ccccc2)s1`, the inhibition is 1.69% (inactive).
Consider `COc1ccc([N+](=O)[O-])cc1N(CC(O)CN1CCCCC1)S(=O)(=O)c1ccc(C)cc1` (stereo not given), for which the inhibition was 8.41% (inactive).
For the molecule `CC1=CC2=NC(=O)/C(=C\c3cccn3CCOc3cc(C)cc(C)c3)C(=N)N2O1`, the inhibition was 4.33% (inactive).
`COc1cccc(OC)c1OCCCOc1ccc(C)cc1Br`: the inhibition is 3.98% (inactive).
`NC(=S)N/N=C/c1ccc(-c2ccc([N+](=O)[O-])cc2)o1`: the inhibition was -0.83% (inactive).
For `O=[N+]([O-])c1ccc(Oc2c(F)c(F)nc(N3CCCC3)c2F)cc1`, the inhibition was 1.61% (inactive).
The value for `O=C(c1ccc(F)cc1)N(NC(=O)C(O)(c1ccccc1)c1ccccc1)c1ccccc1` was 0.71% (inactive); that for `Cc1ccc2nc(CSc3nnc(Cc4cccs4)n3C3CCCCC3)cc(=O)n2c1` was 14.2% (inactive); that for `CCN(C1CCCCC1)S(=O)(=O)c1ccc(S(=O)(=O)N2CCN(CCC#N)CC2)cc1` was -1.62% (inactive).
Turning to `CCCCCCC(=O)N(O)C1CC(=O)N(Cc2ccccc2)C1=O` (stereo not given), the inhibition was 37.9% (active).
Consider `CCc1nn(C(C)C(=O)N2CCc3ccccc3C2)c(=O)c2cc3occc3n12` (stereo not given), for which the inhibition is 2.28% (inactive).
As to `COc1cccc(-c2nnc(SCN3C(=O)c4ccccc4C3=O)n2C)c1`, the inhibition is -1.36% (inactive).
`S=C(c1ccc(Br)cc1)N1CCN(Cc2ccccc2)CC1`: the inhibition was 12.5% (inactive).
In the case of `COc1ccc(-c2nnc(SCC(=O)Nc3cc(F)ccc3C)o2)cc1`, the inhibition is -0.41% (inactive).
To `Cc1cccc(/C=N/NC(=O)c2cc(-c3cccnc3)nc3ccccc23)c1` belongs 5.37% (inactive); to `O=C(NC(Cc1ccccc1)C(=O)O)c1ccc(S(=O)(=O)N2CCOCC2)cc1` (stereo not given), -4.36% (inactive).
For the molecule `Cc1ccc(OCC(=O)Nc2ccc(N3CCN(C(=O)c4ccc(C)cc4)CC3)cc2)cc1`, the inhibition was -2.61% (inactive).
As to `COc1ccccc1C1CC(c2c(-c3ccccc3)c3cc(Cl)ccc3[nH]c2=O)=NN1S(C)(=O)=O` (stereo not given), the inhibition is 33.3% (inactive).
The value for `COc1cc2c(cc1OC)CN(C(=O)CSc1nnc(C)s1)CC2` was 25.4% (active); that for `O=C(O)C(Cc1ccccc1)N1C(=O)/C(=C/c2cccnc2)SC1=S` (stereo not given) was 5.04% (inactive); that for `Cc1ccc(-c2nnc(SCC(=O)Nc3ccc4c(c3)oc3ccccc34)n2C)c(Cl)c1` was 3.17% (inactive).
Consider `COc1cc(C)c(S(=O)(=O)NC2CC(C)(C)NC(C)(C)C2)cc1C`, for which the inhibition is -4.25% (inactive).
Regarding `O=C1/C(=C/Nc2cccc([N+](=O)[O-])c2)CCc2ccccc21`, the inhibition was 9.22% (inactive).
`Cc1ccc(CNC(=O)C(Cc2ccccc2)NS(=O)(=O)c2cccs2)cc1` (stereo not given): the inhibition was -3.28% (inactive).
To `CCC(C)(C)n1nnnc1C(c1ccc2ncccc2c1)N1CCN(c2ccc(O)cc2)CC1` (stereo not given) belongs 4.2% (inactive).
The value for `CCOC(=O)c1c(C)nc2ccc(Cl)cc2c1-c1ccccc1` was 5.75% (inactive); that for `COc1cc(NC(=O)c2cccs2)c(OC)cc1NC(=O)CCn1nnc2ccccc21` was 25% (active); that for `CCCOc1ccc(C(=O)Nc2ccc(S(=O)(=O)Nc3onc(C)c3C)cc2)cc1` was -1.24% (inactive).
For `Cc1oc(-c2cccs2)nc1CN1CC[C@@](O)(c2ccccc2)[C@H]2CCCC[C@@H]21`, the inhibition was 4.34% (inactive).
The value for `COC(=O)Cc1c(C)c2ccc(OCC(C)=O)c(C)c2oc1=O` was 14.3% (inactive).
With `Oc1ccc(N=Nc2n[nH]c(-c3ccc(Cl)cc3)n2)cc1`, the inhibition was 26.6% (active).
Take `CSc1cc(-c2ccc(Cl)cc2)[nH]c(=O)c1C#N`: the inhibition was 0.84% (inactive).
On to `O=C(NCc1ccc(Cl)cc1)C1CCN(S(=O)(=O)c2ccccc2)CC1`, for which the inhibition was 11.8% (inactive).
